From PMC7862700, “An all-to-all approach to the identification of sequence-specific readers for epigenetic DNA modifications on cytosine” come the findings set out here.

Common to all, as to experiment: DAPPL (digital affinity profiling via proximity ligation, sequencing); 10 mM Tris-HCl pH 7.5, 50 mM NaCl, 1 mM DTT, 4% glycerol, room temperature, 30 min; GST-TFs on glutathione beads, 16-mer random dsDNA library, 0.1% formaldehyde crosslink after washing; high values mean tight binding
Conditions in all cases: protein: recombinant; tags: N-terminal GST; dsDNA, one strand shown

One assay deals with T1, FLI1 (Homo sapiens, UniProt Q01543 1-452).
T1 sequence: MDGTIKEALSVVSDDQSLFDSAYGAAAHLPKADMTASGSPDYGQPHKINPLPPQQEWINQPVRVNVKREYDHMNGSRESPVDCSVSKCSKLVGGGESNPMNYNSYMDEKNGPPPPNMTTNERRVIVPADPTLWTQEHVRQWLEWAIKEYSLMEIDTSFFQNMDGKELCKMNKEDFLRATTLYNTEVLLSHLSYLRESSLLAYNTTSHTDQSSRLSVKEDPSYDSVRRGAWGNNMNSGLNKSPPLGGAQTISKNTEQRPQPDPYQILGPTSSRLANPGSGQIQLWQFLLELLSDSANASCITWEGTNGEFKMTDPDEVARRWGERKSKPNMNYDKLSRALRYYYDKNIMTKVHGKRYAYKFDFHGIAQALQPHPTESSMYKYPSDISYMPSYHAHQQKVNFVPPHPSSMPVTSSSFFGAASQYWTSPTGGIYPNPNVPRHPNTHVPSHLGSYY
The method, boiled down: (§1)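 Sequencing on an Illumina NextSeq500 followed washing, crosslinking with 0.1% formaldehyde, proximity ligation (BsaI/T4 ligase, 1 h, 37 °C) and PCR amplification of pools that had been incubated for 30 min at room temperature with 200 nmole of a random double-stranded 16-mer DNA library in Tris/NaCl/DTT/glycerol buffer. Each pool held DNA-barcoded human transcription factors, expressed in yeast as GST fusions and captured on glutathione beads, plus a tag-only sample. Binding signal is a hexamer's read frequency for a factor divided by its frequency in the tag-only sample.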

For the next assay, the target named is T2, ELK1 (Homo sapiens, UniProt P19419 1-428).
T2 sequence: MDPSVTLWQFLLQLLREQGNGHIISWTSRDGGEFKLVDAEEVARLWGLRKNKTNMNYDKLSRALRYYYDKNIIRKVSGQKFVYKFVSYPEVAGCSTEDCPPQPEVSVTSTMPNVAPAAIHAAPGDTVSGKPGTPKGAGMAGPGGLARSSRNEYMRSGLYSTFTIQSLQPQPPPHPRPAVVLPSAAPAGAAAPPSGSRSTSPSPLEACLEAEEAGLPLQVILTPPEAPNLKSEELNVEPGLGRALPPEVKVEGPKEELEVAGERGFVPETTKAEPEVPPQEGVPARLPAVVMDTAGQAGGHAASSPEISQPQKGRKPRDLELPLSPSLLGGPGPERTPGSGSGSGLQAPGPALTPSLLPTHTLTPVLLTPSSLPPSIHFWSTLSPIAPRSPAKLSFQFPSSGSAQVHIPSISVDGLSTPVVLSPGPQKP
The gist of the method: as §1

A further assay deals with T3, GABPA (Homo sapiens, UniProt Q06546 1-454).
T3 sequence: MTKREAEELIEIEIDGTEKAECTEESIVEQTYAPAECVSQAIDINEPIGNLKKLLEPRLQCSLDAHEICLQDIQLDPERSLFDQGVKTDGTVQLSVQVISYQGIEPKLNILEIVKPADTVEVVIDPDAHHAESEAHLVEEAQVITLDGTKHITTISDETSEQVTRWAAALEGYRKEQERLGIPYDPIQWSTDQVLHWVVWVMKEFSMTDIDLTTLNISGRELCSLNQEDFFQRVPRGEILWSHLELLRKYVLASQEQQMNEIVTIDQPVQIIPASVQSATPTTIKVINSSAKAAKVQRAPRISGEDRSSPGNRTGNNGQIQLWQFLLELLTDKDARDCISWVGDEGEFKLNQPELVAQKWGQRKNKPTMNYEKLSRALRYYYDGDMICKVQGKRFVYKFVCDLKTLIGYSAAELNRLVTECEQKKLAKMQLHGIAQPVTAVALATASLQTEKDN
The gist of the method: as §1

In another assay the target is T4, ERG (Homo sapiens, UniProt P11308 1-479).
T4 sequence: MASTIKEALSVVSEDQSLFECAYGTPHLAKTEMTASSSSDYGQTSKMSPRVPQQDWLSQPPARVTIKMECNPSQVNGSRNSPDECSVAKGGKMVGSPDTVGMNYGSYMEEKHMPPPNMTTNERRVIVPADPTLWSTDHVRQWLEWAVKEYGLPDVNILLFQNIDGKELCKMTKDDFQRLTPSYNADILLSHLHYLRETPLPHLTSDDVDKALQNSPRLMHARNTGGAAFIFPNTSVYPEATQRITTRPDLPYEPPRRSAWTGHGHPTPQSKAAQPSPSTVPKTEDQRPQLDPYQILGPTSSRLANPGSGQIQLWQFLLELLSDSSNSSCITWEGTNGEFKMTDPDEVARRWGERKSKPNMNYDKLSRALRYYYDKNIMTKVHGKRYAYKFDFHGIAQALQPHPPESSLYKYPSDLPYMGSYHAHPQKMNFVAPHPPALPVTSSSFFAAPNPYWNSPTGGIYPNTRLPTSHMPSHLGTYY
The method, boiled down: as §1

The target in the next assay is ELF1 (Homo sapiens, UniProt P32519 1-619). The gist of the method: as §1
Chain of ELF1 (P32519 whole entry): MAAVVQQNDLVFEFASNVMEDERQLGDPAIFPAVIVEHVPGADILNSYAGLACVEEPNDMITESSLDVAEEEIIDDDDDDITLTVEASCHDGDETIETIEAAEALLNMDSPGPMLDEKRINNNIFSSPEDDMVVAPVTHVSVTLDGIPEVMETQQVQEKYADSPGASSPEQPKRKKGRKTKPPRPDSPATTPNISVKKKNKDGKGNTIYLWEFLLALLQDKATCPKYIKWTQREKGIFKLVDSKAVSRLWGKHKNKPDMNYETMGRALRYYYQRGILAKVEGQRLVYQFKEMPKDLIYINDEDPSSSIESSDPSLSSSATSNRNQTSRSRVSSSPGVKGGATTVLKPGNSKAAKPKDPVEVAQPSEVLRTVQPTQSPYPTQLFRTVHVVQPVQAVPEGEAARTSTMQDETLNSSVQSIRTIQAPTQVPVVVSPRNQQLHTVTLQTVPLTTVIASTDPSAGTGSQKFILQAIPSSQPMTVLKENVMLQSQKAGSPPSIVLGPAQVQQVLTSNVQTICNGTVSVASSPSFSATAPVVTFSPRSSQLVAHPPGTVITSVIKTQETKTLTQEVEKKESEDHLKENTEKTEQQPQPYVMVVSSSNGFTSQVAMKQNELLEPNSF
The target of another assay is T5, EHF (Homo sapiens, UniProt Q9NZC4 1-300).
T5 sequence: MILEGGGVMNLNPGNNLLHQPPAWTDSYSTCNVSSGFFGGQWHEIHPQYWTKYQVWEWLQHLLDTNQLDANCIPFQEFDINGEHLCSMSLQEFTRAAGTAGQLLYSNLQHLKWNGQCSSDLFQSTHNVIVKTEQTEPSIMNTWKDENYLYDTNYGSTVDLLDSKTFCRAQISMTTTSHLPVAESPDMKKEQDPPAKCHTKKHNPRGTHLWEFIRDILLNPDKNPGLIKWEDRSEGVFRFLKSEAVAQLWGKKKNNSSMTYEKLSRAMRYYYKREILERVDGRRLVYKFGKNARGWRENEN
The method, boiled down:
as §1

The target in the next assay is SPI1 (Homo sapiens, UniProt P17947 1-270). The gist of the method: as §1
The target of another assay is SPIB (Homo sapiens, UniProt Q01892 1-262). The gist of the method:
as §1

Another assay concerns the target T6, ELK3 (Homo sapiens, UniProt P41970 1-407).
T6 sequence: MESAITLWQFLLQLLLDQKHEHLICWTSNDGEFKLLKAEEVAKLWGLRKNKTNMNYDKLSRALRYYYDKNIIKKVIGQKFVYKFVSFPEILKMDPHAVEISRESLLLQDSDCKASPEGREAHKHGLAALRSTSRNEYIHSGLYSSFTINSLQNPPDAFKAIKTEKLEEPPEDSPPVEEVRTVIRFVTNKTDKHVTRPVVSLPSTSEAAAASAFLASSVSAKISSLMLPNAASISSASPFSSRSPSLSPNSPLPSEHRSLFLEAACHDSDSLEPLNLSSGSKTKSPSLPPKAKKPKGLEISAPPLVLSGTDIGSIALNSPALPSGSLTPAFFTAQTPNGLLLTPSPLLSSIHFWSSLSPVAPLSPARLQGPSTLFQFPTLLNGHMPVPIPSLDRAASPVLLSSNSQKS
The gist of the method:
as §1

The target of a further assay is T7, FEV (Homo sapiens, UniProt Q99581 1-238).
T7 sequence: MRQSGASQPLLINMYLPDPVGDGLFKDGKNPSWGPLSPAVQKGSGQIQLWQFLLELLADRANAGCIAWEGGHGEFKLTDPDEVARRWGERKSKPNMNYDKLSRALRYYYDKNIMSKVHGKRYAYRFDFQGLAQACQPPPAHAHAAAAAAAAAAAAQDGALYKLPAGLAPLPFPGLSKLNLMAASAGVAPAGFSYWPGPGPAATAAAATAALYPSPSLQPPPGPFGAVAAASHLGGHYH
The method, boiled down: as §1

The target in the next assay is ETV5 (Homo sapiens, UniProt P41161 1-510). The gist of the method: as §1
Chain of ETV5 (P41161 whole entry): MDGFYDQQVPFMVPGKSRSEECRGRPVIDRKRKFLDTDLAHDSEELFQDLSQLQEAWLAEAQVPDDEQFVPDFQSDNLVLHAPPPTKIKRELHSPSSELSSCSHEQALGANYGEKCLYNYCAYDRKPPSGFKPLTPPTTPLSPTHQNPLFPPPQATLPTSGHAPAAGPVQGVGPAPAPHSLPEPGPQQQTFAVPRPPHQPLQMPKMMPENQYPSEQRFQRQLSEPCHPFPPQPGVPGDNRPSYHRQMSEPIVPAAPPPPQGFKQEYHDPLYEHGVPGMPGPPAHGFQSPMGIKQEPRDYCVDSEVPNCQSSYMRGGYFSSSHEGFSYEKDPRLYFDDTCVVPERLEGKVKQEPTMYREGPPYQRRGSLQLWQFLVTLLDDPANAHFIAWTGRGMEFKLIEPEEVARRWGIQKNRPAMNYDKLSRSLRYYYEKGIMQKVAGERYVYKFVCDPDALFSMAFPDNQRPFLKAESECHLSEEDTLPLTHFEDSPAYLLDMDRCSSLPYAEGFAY
The target in another assay is T8, SPIC (Homo sapiens, UniProt Q8N5J4 1-248).
T8 sequence: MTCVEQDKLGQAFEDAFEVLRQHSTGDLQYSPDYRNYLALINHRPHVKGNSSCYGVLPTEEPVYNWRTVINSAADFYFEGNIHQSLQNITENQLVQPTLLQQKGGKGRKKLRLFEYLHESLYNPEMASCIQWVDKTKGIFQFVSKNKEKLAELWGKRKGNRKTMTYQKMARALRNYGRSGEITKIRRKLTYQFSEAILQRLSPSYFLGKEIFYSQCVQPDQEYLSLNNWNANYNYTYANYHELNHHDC
The method, boiled down:
as §1

The target of a further assay is ELF4 (Homo sapiens, UniProt Q99607 1-663). The gist of the method:
as §1

The target in the next assay is T9, ERF (Homo sapiens, UniProt P50548 1-548).
T9 sequence: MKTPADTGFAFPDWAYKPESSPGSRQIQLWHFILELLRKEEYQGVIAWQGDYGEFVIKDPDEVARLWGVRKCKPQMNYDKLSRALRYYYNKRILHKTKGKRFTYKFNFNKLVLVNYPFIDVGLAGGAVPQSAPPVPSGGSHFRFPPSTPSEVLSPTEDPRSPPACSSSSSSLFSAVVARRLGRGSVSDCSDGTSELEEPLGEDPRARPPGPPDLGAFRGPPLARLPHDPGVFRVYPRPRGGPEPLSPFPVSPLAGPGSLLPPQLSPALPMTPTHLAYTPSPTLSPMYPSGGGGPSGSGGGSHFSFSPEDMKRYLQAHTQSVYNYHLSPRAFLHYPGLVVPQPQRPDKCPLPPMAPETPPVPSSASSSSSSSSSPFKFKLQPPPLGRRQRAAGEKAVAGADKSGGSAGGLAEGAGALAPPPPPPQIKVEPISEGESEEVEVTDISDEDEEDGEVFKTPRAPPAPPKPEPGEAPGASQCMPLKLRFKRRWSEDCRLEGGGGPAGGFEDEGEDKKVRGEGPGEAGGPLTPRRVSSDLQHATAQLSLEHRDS
The method, boiled down:
as §1

The target of another assay is T10, ETV3L (Homo sapiens, UniProt Q6ZN32 1-361).
T10 sequence: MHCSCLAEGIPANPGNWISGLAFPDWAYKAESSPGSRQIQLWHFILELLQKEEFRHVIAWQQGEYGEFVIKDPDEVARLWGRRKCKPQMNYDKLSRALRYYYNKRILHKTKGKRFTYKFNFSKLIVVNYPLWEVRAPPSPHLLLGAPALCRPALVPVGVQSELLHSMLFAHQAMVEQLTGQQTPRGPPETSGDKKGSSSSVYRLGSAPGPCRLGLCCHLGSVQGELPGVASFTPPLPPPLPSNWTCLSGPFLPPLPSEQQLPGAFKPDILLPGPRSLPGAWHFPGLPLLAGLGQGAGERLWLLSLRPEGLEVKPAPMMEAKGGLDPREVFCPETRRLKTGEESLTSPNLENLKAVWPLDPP
The gist of the method:
as §1

Another assay has as its target T11, ETS2 (Homo sapiens, UniProt P15036 1-469).
T11 sequence: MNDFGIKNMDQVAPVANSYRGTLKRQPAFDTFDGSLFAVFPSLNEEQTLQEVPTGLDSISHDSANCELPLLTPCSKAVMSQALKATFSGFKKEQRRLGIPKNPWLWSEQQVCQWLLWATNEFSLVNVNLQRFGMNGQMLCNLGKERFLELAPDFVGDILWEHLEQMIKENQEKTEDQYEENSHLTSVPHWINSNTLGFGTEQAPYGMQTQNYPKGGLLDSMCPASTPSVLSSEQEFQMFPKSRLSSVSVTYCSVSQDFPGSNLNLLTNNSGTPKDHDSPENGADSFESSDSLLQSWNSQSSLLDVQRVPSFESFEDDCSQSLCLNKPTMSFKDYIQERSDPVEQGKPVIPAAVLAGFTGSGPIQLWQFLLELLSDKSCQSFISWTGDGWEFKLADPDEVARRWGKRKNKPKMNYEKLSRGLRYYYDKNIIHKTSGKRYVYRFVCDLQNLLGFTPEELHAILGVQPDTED
The method, boiled down:
as §1

For a further assay, the target named is T12, ELF5 (Homo sapiens, UniProt Q9UKW6-2 1-255).
T12 sequence: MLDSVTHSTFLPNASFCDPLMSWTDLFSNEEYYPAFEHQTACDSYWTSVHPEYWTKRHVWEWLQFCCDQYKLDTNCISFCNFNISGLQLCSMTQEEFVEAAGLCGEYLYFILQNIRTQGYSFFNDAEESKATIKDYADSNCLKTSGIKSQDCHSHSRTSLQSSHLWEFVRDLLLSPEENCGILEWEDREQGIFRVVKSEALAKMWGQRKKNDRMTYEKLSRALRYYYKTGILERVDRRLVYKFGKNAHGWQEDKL
The method, boiled down: as §1

In a further assay the target is T13, ETV3 (Homo sapiens, UniProt P41162-2 1-143).
T13 sequence: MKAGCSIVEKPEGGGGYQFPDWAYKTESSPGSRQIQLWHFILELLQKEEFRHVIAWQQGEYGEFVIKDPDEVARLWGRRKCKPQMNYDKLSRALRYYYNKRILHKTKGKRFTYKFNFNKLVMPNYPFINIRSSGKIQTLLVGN
The gist of the method:
as §1

The next assay deals with ETV6 (Homo sapiens, UniProt P41212 1-452). The gist of the method:
as §1

Chain of SPIB (Q01892 whole entry): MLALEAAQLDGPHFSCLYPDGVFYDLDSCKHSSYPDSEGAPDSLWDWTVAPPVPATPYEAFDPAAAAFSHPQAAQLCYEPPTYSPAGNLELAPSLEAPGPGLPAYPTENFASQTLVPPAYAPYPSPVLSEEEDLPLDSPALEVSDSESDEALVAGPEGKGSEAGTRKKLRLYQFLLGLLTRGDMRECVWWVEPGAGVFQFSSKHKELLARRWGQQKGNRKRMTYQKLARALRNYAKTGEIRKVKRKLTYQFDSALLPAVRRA
Chain of ELF4 (Q99607 whole entry): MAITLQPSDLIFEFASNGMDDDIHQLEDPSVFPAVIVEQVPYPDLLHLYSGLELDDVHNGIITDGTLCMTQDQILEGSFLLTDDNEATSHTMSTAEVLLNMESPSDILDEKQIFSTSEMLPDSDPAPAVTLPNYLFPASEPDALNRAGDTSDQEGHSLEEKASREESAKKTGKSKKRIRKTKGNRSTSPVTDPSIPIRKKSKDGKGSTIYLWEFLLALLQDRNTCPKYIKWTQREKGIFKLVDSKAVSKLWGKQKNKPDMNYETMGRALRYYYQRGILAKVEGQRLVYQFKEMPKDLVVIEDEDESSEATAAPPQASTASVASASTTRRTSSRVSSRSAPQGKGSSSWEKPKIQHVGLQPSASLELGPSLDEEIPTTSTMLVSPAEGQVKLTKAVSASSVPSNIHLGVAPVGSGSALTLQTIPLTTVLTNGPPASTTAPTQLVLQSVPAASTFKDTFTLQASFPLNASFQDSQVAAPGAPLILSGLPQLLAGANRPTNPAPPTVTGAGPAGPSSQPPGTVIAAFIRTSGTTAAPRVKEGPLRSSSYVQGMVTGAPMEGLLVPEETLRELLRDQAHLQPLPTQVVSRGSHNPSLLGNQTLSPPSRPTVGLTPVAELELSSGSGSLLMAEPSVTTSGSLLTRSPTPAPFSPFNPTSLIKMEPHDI
Chain of ETV6 (P41212 whole entry): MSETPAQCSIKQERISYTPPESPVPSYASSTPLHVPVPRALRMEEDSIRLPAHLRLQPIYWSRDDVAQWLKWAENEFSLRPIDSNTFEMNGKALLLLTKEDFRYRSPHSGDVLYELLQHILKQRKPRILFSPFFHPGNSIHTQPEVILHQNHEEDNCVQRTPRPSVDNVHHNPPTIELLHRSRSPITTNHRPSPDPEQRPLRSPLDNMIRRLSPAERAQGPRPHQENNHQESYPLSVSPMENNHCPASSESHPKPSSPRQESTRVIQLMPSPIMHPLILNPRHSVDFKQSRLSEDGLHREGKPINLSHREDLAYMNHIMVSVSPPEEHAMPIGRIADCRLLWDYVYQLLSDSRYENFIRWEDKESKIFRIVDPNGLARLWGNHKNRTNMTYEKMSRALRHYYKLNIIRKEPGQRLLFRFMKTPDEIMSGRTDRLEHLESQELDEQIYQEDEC

As for TGCCAA, the binding signal with FLI1 was 1.07 fold enrichment (6-mer frequency, TF over GST control); with ELK1 it was 1.11 fold enrichment (6-mer frequency, TF over GST control); with GABPA it was 1.06 fold enrichment (6-mer frequency, TF over GST control); with ERG, 1.06 fold enrichment (6-mer frequency, TF over GST control); in the assay with ELF1, 1.18 fold enrichment (6-mer frequency, TF over GST control); with EHF, 1.09 fold enrichment (6-mer frequency, TF over GST control). Also, the binding signal was 1.12 fold enrichment (6-mer frequency, TF over GST control) with SPI1; 1.11 fold enrichment (6-mer frequency, TF over GST control) in the assay with SPIB; 1.05 fold enrichment (6-mer frequency, TF over GST control) with ELK3; 1.12 fold enrichment (6-mer frequency, TF over GST control) with FEV; 1.08 fold enrichment (6-mer frequency, TF over GST control) with ETV5; 1.08 fold enrichment (6-mer frequency, TF over GST control) with SPIC. Besides, the binding signal is 1.12 fold enrichment (6-mer frequency, TF over GST control) in the assay with ELF4; 1.15 fold enrichment (6-mer frequency, TF over GST control) in the assay with ERF; 1.21 fold enrichment (6-mer frequency, TF over GST control) with ETV3L; 1.12 fold enrichment (6-mer frequency, TF over GST control) with ETS2; 1.1 fold enrichment (6-mer frequency, TF over GST control) with ELF5; 1.13 fold enrichment (6-mer frequency, TF over GST control) with ETV3. Further, the binding signal in the assay with ETV6 was 1.08 fold enrichment (6-mer frequency, TF over GST control).
